Measurements taken from the supplement of paper PMC5641865, “A screen for kinase inhibitors identifies antimicrobial imidazopyridine aminofurazans as specific inhibitors of the Listeria monocytogenes PASTA kinase PrkA” (The Journal of Biological Chemistry, 2017).
± gives the standard deviation of the averaged measurements.

System: Listeria monocytogenes 10403S
Assay: growth inhibition relative to ceftriaxone-alone control; higher = stronger potentiation of ceftriaxone growth inhibition
Details: 10 µM; ceftriaxone 1 ug/ml; 12 h
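Note: End-point A600 read in BHI broth at 37 °C with 2% DMSO, inhibition computed as (1 − OD with compound plus ceftriaxone ÷ OD with ceftriaxone only) × 100.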

Compound	growth inhibition [%]
[O-][S+]1CCN(Cc2ccc(-c3ccc4ncnc(Nc5ccc(OCc6ccccc6)c(F)c5)c4c3)o2)CC1	2.23 ± 7.9
c1ccc(Nc2ncc(-c3ccccc3)o2)cc1	2.45 ± 0.39
CS(=O)(=O)CCNCc1ccc(-c2ccc3ncnc(Nc4ccc(OCc5ccccc5)c(C(F)(F)F)c4)c3c2)o1	-5.15 ± 0.36
COc1ccc(-c2nn3ncccc3c2-c2ccnc(Nc3ccc(F)c(F)c3)n2)cc1	-0.06 ± 1.5
CCCN1CCC(Oc2cc(Nc3nc(Nc4cccc(F)c4C(N)=O)c4cc[nH]c4n3)c(OC)cc2Cl)CC1	-13.1 ± 20
CCn1c(-c2nonc2N)nc2c(N3CCCC3)nccc21	18.7 ± 38
Oc1cc(O)cc(/C=C/c2ccc(O)c(O)c2)c1 [Piceatannol]	29.4 ± 16
CN(C)c1cc2c(Nc3ccc4c(cnn4Cc4ccccc4)c3)ncnc2cn1	-7.88 ± 0.099
CO[C@H]1C[C@@H]2CC[C@@H](C)[C@@](O)(O2)C(=O)C(=O)N2CCCC[C@H]2C(=O)O[C@H]([C@H](C)C[C@@H]2CC[C@@H](OP(C)(C)=O)[C@H](OC)C2)CC(=O)[C@H](C)/C=C(\C)[C@@H](O)[C@@H](OC)C(=O)[C@H](C)C[C@H](C)/C=C/C=C/C=C/1C [Deforolimus (Ridaforolimus)]	39.2 ± 14
CCOc1ccn(-c2ccc(F)cc2)c(=O)c1C(=O)Nc1ccc(Oc2ccnc(N)c2Cl)c(F)c1	23.6 ± 24
Cn1cc(C=C2C(=O)Nc3cccnc32)c2ccccc21	-13 ± 19
CCS(=O)(=O)c1cccc(-c2cc(C(=O)NC3CCN(C)CC3)c(C)c3[nH]c4ncc(C)cc4c23)c1	31.1 ± 6.9
COC(=O)c1sc(-n2cnc3cc(OC)c(OC)cc32)cc1OCc1ccccc1C(F)(F)F	0.599 ± 0.69
CCN1CCC(C(=O)Nc2n[nH]c3nnc(-c4cccc(F)c4F)cc23)CC1	0.339 ± 3.9
NC(=O)c1cccc(Nc2nccc(Nc3cccc4[nH]ncc34)n2)c1	0.727 ± 1.3
CCn1nnc2c(N3CCOCC3)nc(-c3ccc(NC(=O)Nc4ccc(C(=O)N5CCN(C)CC5)cc4)cc3)nc21	20.2 ± 19
Cc1ccc(C(=O)NC2CCCCC2)cc1-c1ccc(C(=O)NCC2CC2)cc1	-1.78 ± 6.1
Nc1ncc(-c2cccc(S(N)(=O)=O)c2)c2scc(-c3ccc(F)c(Cl)c3)c12	-7.14 ± 12
CC1(C)CNc2cc(NC(=O)c3cccnc3NCc3ccncc3)ccc21 [Motesanib Diphosphate (AMG-706)]	22.2 ± 22
CS(=O)(=O)Nc1ccc(-c2ccc3c(NC(=O)C4CC4)n[nH]c3c2)cc1	38.6 ± 43
CCn1c(-c2nonc2N)nc2c(C#CC(C)(C)O)ncc(OC3CCNCC3)c21	77 ± 1.4
CC(C)COC(=O)c1ccc2c(c1)/C(=C/Nc1ccc(S(N)(=O)=O)cc1)C(=O)N2	-6.41 ± 14
